In all, about 81,000 sequences were measured (“one-hybrid fitness for binding parS DNA”: median about -0.17, highest 2% from about 0.51 on). The sample as a whole holds a higher share of the highest values than the screen did.
B1: Caulobacter ParB omega fusion; a variant is named by its letters at X, in order, B8GW30 (parent)
chain: MESVVVGEPGMSEGRRGLGRGLSALLGEVDAAPAQAPGEQLGGSREAPIEILQRNPDQPRRTFREEDLEDLSNSIREKGVLQPILVRPSPDTAGEYQIVAGERAWRAAQRAGLKTVPIMVRELDDLAVLEIGIIENVQRADLNVLEEALSYKVLMEKFERTQENIAQTIGKSXSHVANXMRLLXLPDEVQSYLVSGELTAXHARAIAAAADPVALAKQIIEGGLSVRETEALARKAPNLSAGKSKGGRPPRVKDTDTQALESDLSSVLGLDVSIDHRGSTGTLTITYATLEQLDDLCNRLTRGI

Variants of: B1
Assay: one-hybrid fitness for binding parS DNA (scaled: cognate 1, non-cognate 0); higher = stronger binding
Conditions: with parS DNA site
Procedure, shortened: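 The reporter was HIS3, with the binding site 19 bp from the promoter, in E. coli USO used for bacterial one-hybrid selection of Caulobacter ParB libraries with four specificity codons randomised. Growth was on M9 lacking histidine, with 0.1 mM IPTG and 5 mM 3-AT, for 48 hours at 37°C. Illumina sequencing covered plasmids before and after selection; three replicate libraries were pooled and variants with under 10 reads dropped. A fitness score is the log change in variant-to-wild-type read ratio, rescaled to the cognate and non-cognate references.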

one-hybrid fitness for binding parS DNA, 0.406:
RSYN

one-hybrid fitness for binding parS DNA, 0.43:
RTLN

one-hybrid fitness for binding parS DNA, 0.491:
RSHY

one-hybrid fitness for binding parS DNA, 0.83:
RTRS

one-hybrid fitness for binding parS DNA, 0.938:
RTSS

one-hybrid fitness for binding parS DNA, ≤ 0.2:
DCNA
RHPA
DHNA
WLCT
EVML
IDCL
LAVM
TSYY
APPD
GVQC
TPMT
IMES
QKYV
NYKT
QTEY
RAFP
RAAD
RAAH
FSYG
WYKS
CKSM
QYLA
RTLD
RTIP
RTRP
RTIH
APQT
KERF
LPLK
GVFL
VTMY
RDTG
RTYP
RTPH
RTYD
RTSD
NVPD
TDEP
APNE
FINR
PGNR
YRNV
PVLC
WSCE
QCQH
RTHD
RTHH
RYFK
RYAK
RYFQ
PLPR
RDYC
RPYC
RSNQ
RPNC
RDNC
RSYD
KDHC
ISLY
LALC
LFYG
TPSE
GIAA
MCGR

one-hybrid fitness for binding parS DNA, 0.944:
RTHS

one-hybrid fitness for binding parS DNA, 0.46:
RCHY

one-hybrid fitness for binding parS DNA, 1.01:
RTIS
RTLS

one-hybrid fitness for binding parS DNA, 0.316:
RHIA

one-hybrid fitness for binding parS DNA, 1.02:
RAFS

one-hybrid fitness for binding parS DNA, 0.27:
RENC

one-hybrid fitness for binding parS DNA, 0.822:
RTPS

one-hybrid fitness for binding parS DNA, 0.545:
RHDA

one-hybrid fitness for binding parS DNA, 0.544:
RTHY

one-hybrid fitness for binding parS DNA, 0.941:
RCNC

one-hybrid fitness for binding parS DNA, 0.925:
RYAC

one-hybrid fitness for binding parS DNA, 0.58:
RHRA

one-hybrid fitness for binding parS DNA, 0.22:
RTWD

one-hybrid fitness for binding parS DNA, 0.271:
RTWP

one-hybrid fitness for binding parS DNA, 0.931:
RSYC

one-hybrid fitness for binding parS DNA, 1.05:
RTWS

one-hybrid fitness for binding parS DNA, 0.4:
RTRH

one-hybrid fitness for binding parS DNA, 0.965:
RYFC

one-hybrid fitness for binding parS DNA, 0.562:
RHYA

one-hybrid fitness for binding parS DNA, 0.426:
RAFN

one-hybrid fitness for binding parS DNA, 0.543:
RHNA

one-hybrid fitness for binding parS DNA, 0.422:
RTSN

one-hybrid fitness for binding parS DNA, 1:
RAAS
RTYS
RCYC

one-hybrid fitness for binding parS DNA, 0.957:
RSNC

one-hybrid fitness for binding parS DNA, 0.267:
RYAM

one-hybrid fitness for binding parS DNA, 0.211:
RTPN

From a collection of fitness landscapes (doi:10.1016/j.celrep.2020.107928)
